Experimental data published in PubChem BioAssay (NCATS).
Records with an inconclusive call do not appear. Calls of active or inactive are those of the source. Calls follow the shape of the dose curve; as a rule, active = well fitted curve in the direction sought with a large enough effect; inconclusive = small, poorly fitted or top-dose-only effect, or another doubt; inactive = no such curve, though single readings can be large; an effect the other way counts as inactive or inconclusive.

Key:
[1] = qHTS of pediatric cancer cell lines to identify multiple opportunities for drug repurposing: Primary screen for Rh30 cells (AID 1347107); also: nearly all actives have a fitted effect of over 75% in size
Method in brief: (§1)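 Viability after 48 h compound treatment at 37C, 500-1,000 cells/well, read as ATP luminescence with CellTiter-Glo. Primary screens used 11-point (MIPE, 0.78 nM-46 µM) or 8-point (NPC, 0.59 nM-46 µM) final concentrations; follow-up screens used 11-point dilutions.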

[2] = qHTS of pediatric cancer cell lines to identify multiple opportunities for drug repurposing: Primary screen for Rh41 cells (AID 1347108); also: nearly all actives have a fitted effect of over 70% in size
Method in brief: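 Primary screen of approved and investigational compounds on cells in growth media at 37 degrees C, 5% CO2. MIPE set at 11-point and NPC set at 8-point dilutions; viability scored by ATP-based luminescence at 48 hours.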

[3] = qHTS of pediatric cancer cell lines to identify multiple opportunities for drug repurposing: Confirmatory screen for NB1643 cells (AID 1347109); also: nearly all actives have a fitted effect of over 45% in size
Method in brief: as §1

[4] = qHTS of pediatric cancer cell lines to identify multiple opportunities for drug repurposing: Confirmatory screen for SK-N-MC cells (AID 1347111);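 also: cells exposed to compound for 48 h before the readout; nearly all actives have a fitted effect of over 70% in size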
Method in brief: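 SK-N-MC cells at 500-1,000 cells/well in growth media were pre-incubated 5 h, then exposed to compounds at 11-point dilutions for 48 h at 37 degrees C, 5% CO2. Viability was read as CellTiter-Glo luminescence.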

[5] = qHTS of pediatric cancer cell lines to identify multiple opportunities for drug repurposing: Confirmatory screen for LAN-5 cells (AID 1347113); also: nearly all actives have a fitted effect of over 65% in size
Method in brief: as §1

[6] = qHTS of pediatric cancer cell lines to identify multiple opportunities for drug repurposing: Confirmatory screen for DAOY cells (AID 1347114); also: nearly all actives have a fitted effect of over 65% in size
Method in brief: (§2)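 Viability measured as metabolically active cells via CellTiter-Glo luminescence following 48 hours of compound exposure, 11-point dilutions in confirmatory testing. 500-1,000 cells/well plated 5 hours before dosing; controls were DMSO and 2.3 µM bortezomib.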

[7] = qHTS of pediatric cancer cell lines to identify multiple opportunities for drug repurposing: Confirmatory screen for A673 cells (AID 1347110); also: nearly all actives have a fitted effect of over 65% in size
Method in brief: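 Cells plated at 500-1,000/well were treated five hours later with multi-point dilutions up to 46 µM final. After two days, CellTiter-Glo was added and luminescence read.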

[8] = qHTS of pediatric cancer cell lines to identify multiple opportunities for drug repurposing: Confirmatory screen for BT-12 cells (AID 1347112); also: nearly all actives have a fitted effect of over 55% in size
Method in brief: as §1

[9] = qHTS of pediatric cancer cell lines to identify multiple opportunities for drug repurposing: Confirmatory screen for SJ-GBM2 cells (AID 1347116); also: nearly all actives have a fitted effect of over 60% in size
Method in brief: as §2

[10] = qHTS of pediatric cancer cell lines to identify multiple opportunities for drug repurposing: Confirmatory screen for NB-EBc1 cells (AID 1347115); also: nearly all actives have a fitted effect of over 45% in size
Method in brief: as §1
Potency is read from the fitted curve at half-maximal effect.

| Compound | Potency [1] | Potency [2] | Potency [3] | Potency [4] | Potency [5] | Potency [6] | Potency [7] | Potency [8] | Potency [9] | Potency [10] |
| --- | --- | --- | --- | --- | --- | --- | --- | --- | --- | --- |
| CN1CCN(c2cc(C(=O)Nc3ccc4c(c3)-c3c(c(C(N)=O)nn3-c3ccc(F)cc3)CC4)c(Cl)cn2)CC1 | 16.6 µM (active) | 20.9 µM (active) | 23.3 µM (active) | 20.8 µM (active) | 16.5 µM (active) | 23.3 µM (active) |  |  |  |  |
| Cc1cc(Nc2cc(NC(=O)c3c(Cl)cccc3Cl)ccn2)nc(N)n1 | inactive |  | 5.85 µM (active) | 0.657 µM (active) | 9.27 µM (active) |  | 0.603 µM (active) | 1.31 µM (active) | inactive |  |
| COC(=O)Nc1nc2ccc(C(=O)c3ccc(F)cc3)cc2[nH]1 | inactive |  | 2.33 µM (active) | 1.31 µM (active) |  | 1.17 µM (active) |  | 8.27 µM (active) | 2.33 µM (active) |  |
| O=C(Nc1ncc(-c2cc(C(F)F)nn2-c2c(Cl)cccc2Cl)s1)C1CC1 | inactive |  | 1.17 µM (active) | 0.414 µM (active) | 4.65 µM (active) | 0.329 µM (active) |  |  |  |  |
| COc1ccc(F)c(F)c1C(=O)c1cnc(NC2CCN(S(C)(=O)=O)CC2)nc1N | inactive | 7.43 µM (active) |  | 1.31 µM (active) |  | 8.27 µM (active) | 2.93 µM (active) | 3.69 µM (active) | 0.827 µM (active) | inactive |
| COc1cc2c(Oc3ccc(NC(=O)C4(C(=O)Nc5ccc(F)cc5)CC4)cc3F)ccnc2cc1OCCCN1CCOCC1 | 5.9 µM (active) | 4.69 µM (active) | 5.22 µM (active) | 3.69 µM (active) | 5.22 µM (active) | 11.7 µM (active) |  | 13.1 µM (active) | 5.22 µM (active) | 13.1 µM (active) |
| CC(C)c1nn(-c2c(Cl)cccc2Cl)c2nc(Cc3ccc(OCCO)cc3)[nH]c(=O)c12 | inactive | 0.372 µM (active) | inactive | 0.117 µM (active) | 0.0414 µM (active) | 0.208 µM (active) |  | 0.0827 µM (active) |  | inactive |
| CC=C1NC(=O)[C@H]2CSSCCC=C[C@H](CC(=O)N[C@H](C(C)C)C(=O)N2)OC(=O)[C@H](C(C)C)NC1=O | 0.0296 µM (active) | 0.0148 µM (active) | inactive | 11.7 µM (active) | inactive | inactive |  |  | inactive | inactive |
| CN(C)CC(C)(C)CNc1nn2c(-c3ccccc3)nnc2cc1C1CCC1 | inactive |  | inactive | 20.8 µM (active) | inactive | inactive |  | inactive |  | inactive |
| CC(C)(C)c1cc(NC(=O)Nc2ccc(-c3cn4c(n3)sc3cc(OCCN5CCOCC5)ccc34)cc2)no1 | inactive | inactive | 16.5 µM (active) | 10.4 µM (active) | 23.3 µM (active) | 20.8 µM (active) |  | 26.1 µM (active) | 16.5 µM (active) |  |
| Cc1ccc(C(=O)Nc2ccc(CN3CCN(C)CC3)c(C(F)(F)F)c2)cc1C#Cc1cnc2cccnn12 | 14.8 µM (active) | 9.35 µM (active) |  | 0.0033 µM (active) |  | 8.27 µM (active) | 4.65 µM (active) | 8.27 µM (active) |  |  |
| CCc1c2c(nc3ccc(O)cc13)-c1cc3c(c(=O)n1C2)COC(=O)[C@]3(O)CC | 0.132 µM (active) | 0.235 µM (active) |  |  |  |  | 0.0657 µM (active) | 2.61 µM (active) | inactive | 0.001 µM (active) |
| Cc1c(C)n(Cc2ccc(-c3ccccc3C(=O)O)cc2)c2ccc(C(=O)N[C@@H](C)c3ccc([N+](=O)[O-])cc3)cc12 | inactive |  | inactive | inactive | inactive | inactive |  | inactive |  | inactive |
| O=C(Nc1cn[nH]c1-c1nc2ccc(CN3CCOCC3)cc2[nH]1)NC1CC1 | inactive | 4.69 µM (active) |  | 1.65 µM (active) | inactive | inactive | inactive | inactive |  | inactive |
| CCC(=C(c1ccccc1)c1ccc(OCCN(C)C)cc1)c1ccccc1 | inactive |  |  | 23.3 µM (active) |  |  |  |  | inactive | inactive |
| CC(=O)OCC(=O)[C@@]1(O)[C@H](C)C[C@H]2[C@@H]3C=C(C)C4=Cc5c(cnn5-c5ccccc5)C[C@]4(C)[C@@H]3[C@@H](O)C[C@@]21C |  | 18.7 µM (active) | 10.4 µM (active) | 2.93 µM (active) | 13.1 µM (active) | 18.5 µM (active) |  | 32.9 µM (active) | 13.1 µM (active) | 23.3 µM (active) |
| Cc1ccc(C(=O)Nc2cccc(C(F)(F)F)c2)cc1-c1ccc2nc(NCCN3CCOCC3)ncc2c1 |  | 14.8 µM (active) | 6.57 µM (active) | 14.7 µM (active) | 9.27 µM (active) | 20.8 µM (active) | 13.1 µM (active) |  | 13.1 µM (active) |  |
